Compound activity as filed in PubChem.
HepG2 viability – HepG2 cytotoxicity, counter-screen for TGF-b inhibitors. HepG2 CAGA-GFP viability, ATP luminescence, 18 h. 410,000 compounds, 0.76% hits. AID 588856. Potency, µM (titrated, usually from 46.1 µM), actives largely listed as cytotoxic
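CellTiter-Glo luminescence gave cytotoxicity after 18 hours at 37 degrees C. The cells were HepG2 CAGA-GFP in 1% FBS DMEM, stimulated with 500 pg/mL TGF-beta after compound addition. %Activity was normalised to no-cell wells (complete cell-killing) and DMSO (no toxicity), and curves were fitted and classified.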
TGFb inhibitor – TGF-b pathway inhibition; HepG2 CAGA-GFP TGF-b/SMAD3 reporter, GFP fluorescence, 18 h; TGF-beta stimulated, 500 pg/mL final; Potency, µM (highest dose often 46.1 µM), usual class: inhibitors; 410,000 compounds, 1.2% hits; AID 588855; note: nearly all actives have a fitted effect of over 65% in size
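Inhibition of TGF-beta-driven CAGA-GFP reporter expression in HEPG2 cells is measured by cellular GFP fluorescence after 18 h stimulation with 500 pg/mL recombinant TGF-beta in 1% FBS medium at 37 degrees C.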
HT1080-NT tox – kills 2HG-producing HT-1080-NT fibrosarcoma cells | AID 686970 | HT-1080-NT fibrosarcoma viability, CellTiter-Glo ATP luminescence, 48 h | Potency, µM (series often up to 46.1 µM), most hits filed as cytotoxic | 360,000 compounds, 1.6% hits;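 note: NT is the 2HG producing partner of a matched IDH1 knockdown line; nearly all actives have a fitted effect of over 55% in size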
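Viability of the 2HG-overproducing fibrosarcoma line after 48 hours of compound exposure at 37 degrees C was determined by luminescence with CellTiter-Glo, and concentration-effect curves were then fitted and categorized.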
ATXN2 expr inh – inhibitors of ATXN2 expression. HEK-293 ATXN2-luciferase reporter, luminescence, 24 h. Potency, µM (titrated, usually from 57 µM), hits mostly inhibitors. 360,000 compounds, 0.72% hits; note: nearly all actives have a fitted effect of over 55% in size
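qHTS (up to 57 uM final) was run with 24 h compound exposure of reporter cells at 37 °C. Each well was multiplexed: SteadyGlo luminescence measured ATXN2-luciferase expression after a fluorogenic Gly-Phe-AFC viability readout (25 uM final).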
HT1080 IDH1KD tx – HT-1080 IDH1 knockdown cell toxicity (counter line); AID 686971; HT-1080 IDH1 knockdown viability, ATP luminescence, 48 h; Potency, µM (titrated, usually from 46.1 µM), hits mostly cytotoxic; 360,000 compounds, 2% hits
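In this qHTS, HT-1080 cells depleted of IDH1 are exposed for 48 h at 37 °C to compound titrations. Toxicity is scored from CellTiter-Glo luminescence, with DMSO as full viability and medium alone as none.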
ATXN viability – viability counter-screen for ATXN expression inhibitors. S2 cells (HEK-293 line with an ATXN2-luciferase reporter) viability, CellTiter-Fluor protease fluorescence, 24 h. Potency, µM (top dose mostly 56.7 µM), most hits filed as cytotoxic. 400,000 compounds, 0.49% hits; note: nearly all actives have a fitted effect of over 40% in size
A number is an active result; - = inactive; ? = inconclusive; . = no result shown; ! = not confirmed by another sample. Most compounds without a hit are left out; they make up all but 3.8% or so of the library. Calls come from the whole dose curve; as a rule, active = well fitted curve in the direction sought with a large enough effect; inconclusive = small, poorly fitted or top-dose-only effect, or another doubt; inactive = no such curve, though single readings can be large; an effect the other way counts as inactive or inconclusive.

SMILES	HepG2 viability	TGFb inhibitor	HT1080-NT tox	ATXN2 expr inh	HT1080 IDH1KD tx	ATXN viability
CCSc1ncc(Cl)c(C(=O)Nc2sc3c(c2C(=O)OC)CCCC3)n1	-	-	.	.	.	.
CC(C)(C)n1ncc2c(=O)n(CC(=O)NCc3ccco3)cnc21	-	-	-	-	-	-
CCCCCCCCCCCCCCCC(=O)O[C@@H]1CC(C)=C(/C=C/C(C)=C/C=C/C(C)=C/C=C/C=C(C)/C=C/C=C(C)/C=C/C2=C(C)C[C@@H](OC(=O)CCCCCCCCCCCCCCC)CC2(C)C)C(C)(C)C1	.	.	.	.	.	-
CC(C)C[C@H](NC(=O)c1[nH]cnc1C(=O)Nc1ccc(Cl)cc1)C(=O)OC(C)(C)C	-	?	?	?	?	28µM
CCN(CC)c1ccc2nc3ccc(N)cc3[n+](-c3ccccc3)c2c1	-	?	10µM	13µM	5.8µM	16µM
COc1ccc(Cc2nnc(N/N=C/c3ccc(Br)cc3)[nH]c2=O)cc1OC	-	-	?	-	-	-
CC1(C)CC(NC(=O)c2cccc(S(=O)(=O)N(Cc3ccccc3)c3ccccc3)c2)CC(C)(C)N1	14µM	?	-	?	-	?
O=C(c1cccc2ccccc12)N1CCN(S(=O)(=O)c2ccccc2)CC1	-	-	.	.	.	.
CCOc1ccc(Oc2ccc(NS(=O)(=O)c3cc(C(=O)O)ccc3Cl)cc2)cc1	-	-	-	-	-	-
CC(C)NC(=O)C1(C#N)C=C1c1ccccc1 (stereo not drawn)	.	.	16µM	?	?	?
CCOc1ccccc1C(=O)N1CCCCC1CCN1CCOCC1 (stereo not drawn)	-	-	.	.	.	.
COc1ccc(Nc2c3c(nc4ccc(NC(=O)/C=C/c5cccc(OC)c5OC)cc24)CCCC3)cc1OC	-	3.5µM	.	.	.	.
O=c1c2ccccc2c2ccccc2c(=O)n1Nc1ccccc1	-	-	?	.	13µM	?
COc1ccc(C(NC(=O)COc2ccc(C#N)cc2)c2ccc(OC)cc2)cc1	-	-	.	.	.	.
N#C/C(=N\Nc1cccc(C(F)(F)F)c1)C(=O)c1csc(-c2cccnc2)n1	-	?	-	?	?	25µM
Cc1cccc(OCC(=O)NCc2ccc3c(c2)CCN3C(=O)c2ccccc2)c1	-	-	.	.	.	.
O=C([C@@H]1CC=C[C@@H]2CCN(C3CCCCC3)C(=O)[C@@H]21)N1CCOCC1	-	-	.	.	.	.
COC(=O)c1cc2oc3ccccc3c2n1Cc1c(F)cccc1Cl	-	.	.	.	.	.
COC(=O)c1cc(NC(=O)CC(=O)c2cccc(N)c2)cc(C(=O)OC)c1	-	-	?	.	21µM	-
O=C(NC(c1ccc(-c2ccccc2)cc1)c1cnccn1)C1CCN(Cc2ccc(Cl)c(Cl)c2)CC1 (stereo not drawn)	-	?	-	-	-	?
O=C(Nc1ccc(Cl)cc1)Nc1ccc2c(c1)N1CCN=C1S2	-	-	21µM	-	33µM	-
CC(=O)Nc1cc2cc(NS(=O)(=O)c3ccc(Cl)cc3)ccc2oc1=O	0.2µM	-	-	-	-	-
COc1ccccc1N1CCN(CC(O)COc2cccc3ccccc23)CC1 (stereo not drawn)	-	-	?	?	15µM!	?
Cc1ccc(NC(=O)CSc2nnc3[nH]c(=O)cc(-c4ccccc4)n23)cc1Cl	-	-	.	.	.	.
